From PubChem BioAssay AID1159606 (Sanford-Burnham Center for Chemical Genomics, 2016)
Among all 360,000 compounds or so, about 7,300 (2%) were called active. The sample holds actives, similar compounds and a random draw of the others, so the mix is not that of the screen. Rule as the data show it: active = inhibition above about 50%; inactive = the rest.

Experiment: inhibitors of TWEAK-Fn14 signaling, primary screen, luciferase reporter cells, uHTS (AID 1159606)
Conditions: TWEAK-stimulated Fn14 reporter cells, luciferase luminescence, 8 h; at 10 µM; stronger effect = higher value

inhibition, active:
O=C(CN1C(=O)/C(=C/c2ccccc2F)Sc2ccccc21)NCc1cccnc1 52.7%, COc1ccc(S(=O)(=O)Nc2ccc3oc(C)c(C(C)=O)c3c2)cc1 54.4%, Cc1cnc(NC(=O)c2ccccn2)s1 55.5%

inhibition, inactive:
CCOC(=O)[C@]12CCC=C1N(CCC1=CCCCC1)C(=O)[C@H](CC(=O)NCc1ccc(C)o1)C2 5.47%, COc1ccc(C2/C(=C(/O)c3ccccc3)C(=O)C(=O)N2c2ncccn2)cc1OC (configuration not stated) 5.36%, CC1CCCC(C)N1/N=C/c1ccccc1OC(F)F (configuration not stated) -5.12%, COc1cc(/C=C(/NC(=O)c2ccc(Cl)cc2Cl)C(=O)O)cc(OC)c1OC 15.3%, CCc1nc2ccccc2c(C(=O)NCc2ccc(OC)cc2)c1C -1.16%, Cc1ccc(C)c2[nH]c(=O)c(CCNC(=O)CC(C)C)cc12 -18.2%, CN1CCN(S(=O)(=O)c2cccc(C(=O)Nc3cccc(S(N)(=O)=O)c3)c2)CC1 14.8%, Cc1cccnc1CCNC(=O)C1CCC(=O)N(Cc2cccc(F)c2)C1 (configuration not stated) -10.1%, CCN(CC)c1ccc(NC(=O)c2ccc(=O)[nH]c2)cc1S(=O)(=O)Nc1ccc(OC)cc1 9.69%, CC1(C)OC(=O)C2=C(C[C@@H](C3CCCC3)O[C@@H]2c2ccc(Cl)cc2)O1 1.8%, COc1ccc(N/C=C(\C2OC(=O)c3ccccc32)[N+](=O)[O-])cc1 (configuration not stated) 9.49%, CCc1ccc(NC(=O)C(=O)NNC(=O)c2cccs2)cc1 -12.2%, O=[N+]([O-])c1ccc2oc(-c3cccc(O)c3)nc2c1 5.84%, CC(C)NS(=O)(=O)c1ccc(NC(=O)c2cccnc2)cc1 -3.3%, COCCCNC(=O)CCc1nc2cccnc2n1Cc1ccc(OC)cc1 16.3%, Cc1oc2cc(Br)c(O)c(Br)c2c1C(=O)c1ccccc1 -24.8%, COCCNC(=S)N1CCC(NC(=O)C23CC4CC(CC(C4)C2)C3)CC1 15.9%, O=C(NCCC1=CCCCC1)c1ccc(Cl)c([N+](=O)[O-])c1 -14.2%, CC(=O)c1ccc(OCC(=O)N(C)C2CCS(=O)(=O)C2)cc1 (configuration not stated) 0.02%
